# Shown is part of a subset that was picked to be rich in the strongest signals.
# B1: Pwp1 (Candida glabrata) (protein)
# chain: MGSSHHHHHHSSGLVPRGSHMASANPISITNVCQFPDNWARTAGFQATTVRLGLTIASNTYKELLNYPGLFNFATQKATVTQPNFSISGFPFFTGLYGLTVWPINLLVELQGYFVPPESGNYTFTLQGSDDAAILFFANPSTFACGSQNDWPQPREADITVTDTLVPSRTLYLVKGVAYPIRIAYYNGSGDGKLNVSFKDPSGTTHTDWKGYVWQYSNTCSTCTYT
# Columns and labels:
# Experiment in all cases: glycan array binding signal (z-score within array); higher = stronger binding
# Conditions in all cases: glycan notation: IUPAC condensed, linker removed
# [1] = molecular target: GalNAc(b1-3)Gal(a1-4)Gal(b1-4)GlcNAc(b1-3)Gal(b1-4)Glc
# Procedure, shortened: (§1)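 The binding signal is a Z-score computed within each array. Data were drawn from 3228 arrays in the Consortium for Functional Glycomics database, restricted to those with a known protein sequence. Scores were averaged over arrays of the same protein sequence at different concentrations or buffers, and over linkers, and negative values can be taken as non-binding.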
# [2] = molecular target: GlcNAc(a1-4)Gal(b1-4)GalNAc
# Procedure, shortened: as §1
# [3] = molecular target: GlcNAc(a1-4)Gal(b1-4)GlcNAc(b1-3)Gal(b1-4)Glc
# Procedure, shortened: as §1
# [4] = molecular target: GlcNAc(b1-2)[GlcNAc(b1-4)]Man(a1-3)[GlcNAc(b1-2)Man(a1-6)]Man(b1-4)GlcNAc(b1-4)GlcNAc
# Procedure, shortened: as §1
# [5] = molecular target: GlcNAc(b1-3)Gal(b1-4)GlcNAc(b1-2)[GlcNAc(b1-3)Gal(b1-4)GlcNAc(b1-6)]Man(a1-6)[GlcNAc(b1-3)Gal(b1-4)GlcNAc(b1-2)Man(a1-3)]Man(b1-4)GlcNAc(b1-4)GlcNAc
# Procedure, shortened: as §1
# [6] = molecular target: GlcNAc(b1-4)Gal(b1-4)GlcNAc
# Procedure, shortened: as §1
# Man(a1-3)[Man(a1-6)]Man = molecular target: Man(a1-3)[Man(a1-6)]Man
# Procedure, shortened: as §1
# [7] = molecular target: Neu5Ac(a2-3)Gal(b1-3)GalNAc(b1-4)[Neu5Ac(a2-8)Neu5Ac(a2-3)]Gal(b1-4)Glc
# Procedure, shortened: as §1
# [8] = molecular target: Neu5Ac(a2-3)Gal(b1-3)GlcNAc(b1-2)Man(a1-3)[Neu5Ac(a2-3)Gal(b1-3)GlcNAc(b1-2)Man(a1-6)]Man(b1-4)GlcNAc(b1-4)GlcNAc
# Procedure, shortened: as §1
# [9] = molecular target: Neu5Ac(a2-3)Gal(b1-3)GlcNAc(b1-3)GalNAc
# Procedure, shortened: as §1
# [10] = molecular target: Neu5Ac(a2-3)Gal(b1-3)[Fuc(a1-4)]GlcNAc
# Procedure, shortened: as §1
# [11] = molecular target: Neu5Ac(a2-3)Gal(b1-3)[GlcNAc(b1-6)]GalNAc
# Procedure, shortened: as §1
# [12] = molecular target: Neu5Ac(a2-3)Gal(b1-3)[Neu5Ac(a2-6)]GalNAc
# Procedure, shortened: as §1
# [13] = molecular target: Neu5Ac(a2-3)Gal(b1-4)GlcNAc(b1-2)Man(a1-3)[Neu5Ac(a2-3)Gal(b1-4)GlcNAc(b1-2)Man(a1-6)]Man(b1-4)GlcNAc(b1-4)[Fuc(a1-6)]GlcNAc
# Procedure, shortened: as §1
# [14] = molecular target: Neu5Ac(a2-3)Gal(b1-4)GlcNAc(b1-2)[Neu5Ac(a2-3)Gal(b1-4)GlcNAc(b1-6)]Man(a1-6)[Neu5Ac(a2-3)Gal(b1-4)GlcNAc(b1-2)Man(a1-3)][GlcNAc(b1-4)]Man(b1-4)GlcNAc(b1-4)GlcNAc
# Procedure, shortened: as §1
# [15] = molecular target: Neu5Ac(a2-3)Gal(b1-4)GlcNAc(b1-3)Gal(b1-4)GlcNAc(b1-3)GalNAc
# Procedure, shortened: as §1
# [16] = molecular target: Neu5Ac(a2-3)Gal(b1-4)[Fuc(a1-3)]GlcNAc(b1-2)Man
# Procedure, shortened: as §1
# [17] = molecular target: Neu5Ac(a2-6)Gal(b1-4)GlcNAc(b1-2)Man(a1-3)[Man(a1-6)]Man(b1-4)GlcNAc(b1-4)GlcNAc
# Procedure, shortened: as §1
# [18] = molecular target: Neu5Ac(a2-6)Gal(b1-4)GlcNAc(b1-2)Man(a1-6)[Man(a1-3)]Man(b1-4)GlcNAc(b1-4)GlcNAc
# Procedure, shortened: as §1
# [19] = molecular target: Neu5Ac(a2-6)Gal(b1-4)GlcNAc(b1-6)[Gal(b1-3)]GalNAc
# Procedure, shortened: as §1
# [20] = molecular target: Neu5Ac(a2-8)Neu5Ac(a2-3)Gal(b1-4)Glc
# Procedure, shortened: as §1
# [21] = molecular target: Neu5Ac(a2-8)Neu5Ac(a2-8)Neu5Ac(a2-3)Gal(b1-4)Glc
# Procedure, shortened: as §1
# Neu5Ac(b2-6)GalNAc = molecular target: Neu5Ac(b2-6)GalNAc
# Procedure, shortened: as §1
# [22] = molecular target: Neu5Gc(a2-8)Neu5Gc(a2-6)Gal(b1-4)GlcNAc
# Procedure, shortened: as §1
binder,measurement,setting,value
B1,glycan array binding signal (z-score),[1],1.77
same,glycan array binding signal (z-score),[2],-1.74
same,glycan array binding signal (z-score),[3],1.72
same,glycan array binding signal (z-score),[4],0.374
same,glycan array binding signal (z-score),[5],0.839
same,glycan array binding signal (z-score),[6],-2.23
same,glycan array binding signal (z-score),Man(a1-3)[Man(a1-6)]Man,-1.51
same,glycan array binding signal (z-score),[7],0.23
same,glycan array binding signal (z-score),[8],1.89
same,glycan array binding signal (z-score),[9],0.585
same,glycan array binding signal (z-score),[10],-1.74
same,glycan array binding signal (z-score),[11],3.78
same,glycan array binding signal (z-score),[12],0.612
same,glycan array binding signal (z-score),[13],0.747
same,glycan array binding signal (z-score),[14],2.29
same,glycan array binding signal (z-score),[15],0.411
same,glycan array binding signal (z-score),[16],-1.41
same,glycan array binding signal (z-score),[17],-0.785
same,glycan array binding signal (z-score),[18],0.335
same,glycan array binding signal (z-score),[19],-1.62
same,glycan array binding signal (z-score),[20],0.642
same,glycan array binding signal (z-score),[21],-0.355
same,glycan array binding signal (z-score),Neu5Ac(b2-6)GalNAc,1.13
same,glycan array binding signal (z-score),[22],1.17

# From the supplement of paper PMC8728848
